Measured values taken from PubChem BioAssay (NCI).
Compounds without any hit were thinned out: in the full panel of roughly 79,000, 15% have a hit. Unmarked numbers belong to inactive results. Calls of active or inactive are those of the source. Cut-off read from the data, not from the text of the source: active = growth inhibition above about 70%; inactive = the rest.

Experiment: NCI Yeast Anticancer Drug Screen. Data for the sgs1 mgt1 strain (AID 161);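 note: 0% = growth of cultures given vehicle only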
Conditions: S. cerevisiae sgs1 mgt1 strain, at 50.0 µM (retest, dose inferred, filed as 5.0), active compounds read high
How it was run: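 Compounds are added to genetically altered yeast, and growth is compared with cultures given vehicle alone to give percent inhibition.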

Structure (SMILES) | growth inhibition
CC(C)c1ccc2c(c1)CC[C@@H]1[C@](C)(CO)CCC[C@]21C | 99% (active)
O=c1c2ccccc2ncn1Cc1ccccc1[N+](=O)[O-] | 23%
O=C(NO)C(=O)Nc1cc(Cl)ccc1Cl | 89% (active)
CCCCCCCCCCCCOC(=O)C[n+]1cccc(C(=O)Nc2ccccc2)c1 | 99% (active)
O=C1C=CC(=O)c2ccc(=O)ccc21 | 99% (active)
Cn1c(=O)nc2n(-c3ccc(Cl)cc3)c3cc(Cl)ccc3nc-2c1=O | 15%
Clc1ccc(CN2COc3c(ccc4ccccc34)C2)cc1 | 97% (active)
C1CCN(c2nc(N3CCOCC3)c3[nH]c(N4CCCCC4)nc3n2)CC1 | 86% (active)
O=C1c2ccccc2-c2cc([N+](=O)[O-])c([N+](=O)[O-])cc21 | 99% (active)
CCC[CH2][Sn]([CH2]CCC)([O]C(=O)Cc1ccc(F)cc1)[O]C(=O)Cc1ccc(F)cc1 | 27%
ClCc1ccc2oc3ccccc3c2c1 | -4%
O=C1Oc2ccccc2C(=O)/C1=C/N1C(=O)/C(=C/c2ccc([N+](=O)[O-])cc2)SC1=S | 93% (active)
COC1=CC(=O)c2ncc(Cl)cc2C1=O | 89% (active)
CN(C)c1ccc(C(c2ccc(N(C)C)cc2)c2ccc3c(c2)OCO3)cc1 | 85% (active)
CC(C)(C)OC(=O)CSC#N | 96% (active)
CN=c1ss/c(=N\C(=S)N(C)C)n1-c1ccccc1 | -20%
CCCCCCCCCCCCCCCBr | 6%
O=c1c2ccccc2[nH]c2c1[nH]c1ccccc12 | 24%
COc1cc(/C=C/c2cc[n+](C)cc2)ccc1O | -17%
COc1cc(C2c3cc4c(cc3C(OC3CCCCO3)C3COC(=O)C23)OCO4)cc(OC)c1OC (stereo not drawn) | 11%

Structure (SMILES) | growth inhibition
O=S(=O)(N/N=C/c1ccc(Cl)cc1Cl)c1ccccc1 | -14%
Cc1ccc(C(=O)/C(Cl)=N/O)cc1 | 100% (active)
Cc1ccnc(NS(=O)(=O)c2ccc(N=Cc3c4ccccc4nc4cc(Cl)ccc34)cc2)n1 | 23%
COc1cc(CCN=Cc2cc(Cl)cc(Cl)c2O)c([N+](=O)[O-])cc1OC | 95% (active)
COc1ccc(C(C)c2cc3c(cc2OC/C(C)=N/NC(N)=O)OCO3)cc1 (stereo not drawn) | 87% (active)
C/C(CCC1CCc2ccccc2C1)=N\NC(N)=O (stereo not drawn) | 5%
Cc1nc(C(N)=S)sc1C(=O)CC(=O)C(=O)Nc1nc2ccccc2[nH]1 | -110%
Clc1ccc([O][In]([O]c2ccc(Cl)cn2)[O]c2ccc(Cl)cn2)nc1 | -1%
Cc1ccc(S(=O)(=O)C(=S)Sc2ccccc2)cc1 | 88% (active)
Fc1ccc2[nH]ccc2c1 | 19%
C(=C/c1ccccc1)/C=N/Nc1ccccc1 | -52%
O=S1(=O)CC2C1C1(Cl)OC2(Cl)c2ccccc21 (stereo not drawn) | 6%
CCCNC(=O)C(=O)NNc1ccccc1 | 55%
C/C(=N/O)c1cccc(C(F)(F)F)c1 | -63%
COC1=CC(=O)c2c(O)c3c(c(O)c2C1=O)OC1(Oc2c(cc4cc(C)oc(=O)c4c2O)CC1O)C3O (stereo not drawn) | 98% (active)
CC(C)C1/C(=N/O)CC(c2ccccc2)N(N=O)C1c1ccccc1 (stereo not drawn) | 98% (active)
Cc1c(N)nc(C2CC(=O)N2CC(N)C(N)=O)nc1C(=O)NC(C(=O)NC(C)C(O)C(C)C(=O)NC(C(=O)NCCc1nc(-c2nc(C(=O)NCCCNC3CCCC3)cs2)cs1)C(C)O)C(OC1OC(CO)C(O)C(O)C1OC1OC(CO)C(O)C(OC(N)=O)C1O)c1cnc[nH]1 (stereo not drawn) | 98% (active)
CCOC(=O)C1(Br)CCN(S(=O)(=O)c2ccc(C)cc2)c2ccccc2C1=O (stereo not drawn) | 96% (active)
O=C(C[n+]1ccccc1)c1ccc2ccc3ccc(Cl)cc3c2c1 | 56%

Same assay, conditions: S. cerevisiae sgs1 mgt1 strain, at 50.0 µM, active compounds read high

Structure (SMILES) | growth inhibition
CC(C)c1ccc2c(c1)CC[C@@H]1[C@](C)(CO)CCC[C@]21C | 43.2%
O=c1c2ccccc2ncn1Cc1ccccc1[N+](=O)[O-] | -7%
O=C(NO)C(=O)Nc1cc(Cl)ccc1Cl | 79.8% (active)
CCCCCCCCCCCCOC(=O)C[n+]1cccc(C(=O)Nc2ccccc2)c1 | 99.5% (active)
O=C1C=CC(=O)c2ccc(=O)ccc21 | 25.9%
Cn1c(=O)nc2n(-c3ccc(Cl)cc3)c3cc(Cl)ccc3nc-2c1=O | 7.8%
Clc1ccc(CN2COc3c(ccc4ccccc34)C2)cc1 | 83.2% (active)
C1CCN(c2nc(N3CCOCC3)c3[nH]c(N4CCCCC4)nc3n2)CC1 | 46.4%
O=C1c2ccccc2-c2cc([N+](=O)[O-])c([N+](=O)[O-])cc21 | 96% (active)
CCC[CH2][Sn]([CH2]CCC)([O]C(=O)Cc1ccc(F)cc1)[O]C(=O)Cc1ccc(F)cc1 | 83.3% (active)
ClCc1ccc2oc3ccccc3c2c1 | 27.9%
O=C1Oc2ccccc2C(=O)/C1=C/N1C(=O)/C(=C/c2ccc([N+](=O)[O-])cc2)SC1=S | 96.7% (active)
COC1=CC(=O)c2ncc(Cl)cc2C1=O | 93.2% (active)
CN(C)c1ccc(C(c2ccc(N(C)C)cc2)c2ccc3c(c2)OCO3)cc1 | 95.8% (active)
CC(C)(C)OC(=O)CSC#N | 90.5% (active)
CN=c1ss/c(=N\C(=S)N(C)C)n1-c1ccccc1 | -18.6%
CCCCCCCCCCCCCCCBr | -9.7%
O=c1c2ccccc2[nH]c2c1[nH]c1ccccc12 | -1.65%
COc1cc(/C=C/c2cc[n+](C)cc2)ccc1O | 12.4%
COc1cc(C2c3cc4c(cc3C(OC3CCCCO3)C3COC(=O)C23)OCO4)cc(OC)c1OC (stereo not drawn) | 23.4%

Structure (SMILES) | growth inhibition
O=S(=O)(N/N=C/c1ccc(Cl)cc1Cl)c1ccccc1 | -12.4%
Cc1ccc(C(=O)/C(Cl)=N/O)cc1 | 97.8% (active)
Cc1ccnc(NS(=O)(=O)c2ccc(N=Cc3c4ccccc4nc4cc(Cl)ccc34)cc2)n1 | 99.4% (active)
COc1cc(CCN=Cc2cc(Cl)cc(Cl)c2O)c([N+](=O)[O-])cc1OC | 62.4%
COc1ccc(C(C)c2cc3c(cc2OC/C(C)=N/NC(N)=O)OCO3)cc1 (stereo not drawn) | 82% (active)
C/C(CCC1CCc2ccccc2C1)=N\NC(N)=O (stereo not drawn) | 6.2%
Cc1nc(C(N)=S)sc1C(=O)CC(=O)C(=O)Nc1nc2ccccc2[nH]1 | -24.9%
Clc1ccc([O][In]([O]c2ccc(Cl)cn2)[O]c2ccc(Cl)cn2)nc1 | 56%
Cc1ccc(S(=O)(=O)C(=S)Sc2ccccc2)cc1 | 80.6% (active)
Fc1ccc2[nH]ccc2c1 | 60.6%
C(=C/c1ccccc1)/C=N/Nc1ccccc1 | -23.8%
O=S1(=O)CC2C1C1(Cl)OC2(Cl)c2ccccc21 (stereo not drawn) | 31.1%
CCCNC(=O)C(=O)NNc1ccccc1 | 57%
C/C(=N/O)c1cccc(C(F)(F)F)c1 | -6.55%
COC1=CC(=O)c2c(O)c3c(c(O)c2C1=O)OC1(Oc2c(cc4cc(C)oc(=O)c4c2O)CC1O)C3O (stereo not drawn) | 92.8% (active)
CC(C)C1/C(=N/O)CC(c2ccccc2)N(N=O)C1c1ccccc1 (stereo not drawn) | 90.7% (active)
Cc1c(N)nc(C2CC(=O)N2CC(N)C(N)=O)nc1C(=O)NC(C(=O)NC(C)C(O)C(C)C(=O)NC(C(=O)NCCc1nc(-c2nc(C(=O)NCCCNC3CCCC3)cs2)cs1)C(C)O)C(OC1OC(CO)C(O)C(O)C1OC1OC(CO)C(O)C(OC(N)=O)C1O)c1cnc[nH]1 (stereo not drawn) | 93.5% (active)
CCOC(=O)C1(Br)CCN(S(=O)(=O)c2ccc(C)cc2)c2ccccc2C1=O (stereo not drawn) | 97.8% (active)
O=C(C[n+]1ccccc1)c1ccc2ccc3ccc(Cl)cc3c2c1 | 35.5%
